Screening results (PubChem)
Most compounds without a hit are left out; they make up all but 12% or so of the library.
Sfp inh: blocks B. subtilis Sfp PPTase activity; Q9F4F7; Biochemical Sfp PPTase activity, qHTS; Potency, µM, inactives show largest response in the series, negative = inhibition, actives largely listed as inhibitors; 310,000 tested, 3.5% active;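 also: the enzyme is Sfp with the accession as filed and its product quenches rhodamine fluorescence; 0% = enzyme reaction without inhibitor and -100% = no enzyme wells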
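Step 1, compound plus 15 nM Sfp-PPTase, 15 min, room temperature. Step 2, add rhodamine-CoA (5 uM) and BHQ-2-YbbR (12.5 uM). Step 3, read 525/598 nm fluorescence at 0 and 30 min.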
G9a block: blocks human histone lysine methyltransferase G9a. G9a H3K9 monomethylation, AlphaScreen, 2 h. Potency, µM (doses to about 102 µM), for the others: at the highest dose activity, negative = inhibition, most hits filed as inhibitors. 350,000 tested, 8.8% active. AID 504332; also: % is scaled to controls: 0 for no effect and ±100 for the full control effect; nearly all actives have a fitted effect of over 75% in size
Target sequence (Q96KQ7 913-1193 limits assumed): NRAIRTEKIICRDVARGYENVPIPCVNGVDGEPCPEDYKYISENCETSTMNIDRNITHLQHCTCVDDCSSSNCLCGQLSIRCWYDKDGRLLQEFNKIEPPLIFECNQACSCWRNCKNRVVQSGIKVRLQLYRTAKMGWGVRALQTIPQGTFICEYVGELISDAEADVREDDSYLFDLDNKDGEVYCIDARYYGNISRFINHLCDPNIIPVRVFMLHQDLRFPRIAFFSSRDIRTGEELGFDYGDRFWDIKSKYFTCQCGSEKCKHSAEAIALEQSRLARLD
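Step 1: enzyme (final 20 nM) with compound, 15 min RT. Step 2: substrate peptide 500 nM and SAM 20 uM, 2 h RT. Step 3: anti-H3K9me1 antibody and AlphaScreen beads, 10 min, then plate read.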
JMJD2A Tudor inh: blocks the human JMJD2A Tudor domain; O75164; AlphaScreen JMJD2A-Tudor / H3K4me3 peptide binding; Potency, µM (titrated, usually from 114 µM), inactives show at the highest dose activity change, negative = inhibition, hits mostly inhibitors; 390,000 tested, 4.4% active; AID 504339; also: % is scaled to controls: 0 for no effect and ±100 for the full control effect; nearly all actives have a fitted effect of over 50% in size
BAZ2B block: inhibitors of human BAZ2B bromodomain; AlphaScreen BAZ2B-H3K14Ac peptide displacement; Potency, µM (doses to about 114 µM), for inactives: at the highest dose activity change, negative = inhibition, usual class: inhibitors; 360,000 tested, 4.4% active; AID 504333; also: % is scaled to controls: 0 for no effect and ±100 for the full control effect; nearly all actives have a fitted effect of over 60% in size
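Complex of BAZ2B and biotin-H3K14Ac (50 nM apiece) forms over 30 min at RT, then faces library compounds up to 110 uM for another 30 min; AlphaScreen beads added, 20 min dark incubation, luminescence read.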
HP1b chromo inh: inhibitors of HP1-beta chromodomain binding to methylated histone tails; AID 540317; 390,000 tested, 0.56% active; AlphaScreen HP1-beta / biotin-H3K9me3 peptide binding; Potency, µM (highest dose often 114 µM), without a hit: top-dose activity change, negative = inhibition, usual class: inhibitors; also: nearly all actives have a fitted effect of over 70% in size
Target sequence (P83916 whole entry, looked up): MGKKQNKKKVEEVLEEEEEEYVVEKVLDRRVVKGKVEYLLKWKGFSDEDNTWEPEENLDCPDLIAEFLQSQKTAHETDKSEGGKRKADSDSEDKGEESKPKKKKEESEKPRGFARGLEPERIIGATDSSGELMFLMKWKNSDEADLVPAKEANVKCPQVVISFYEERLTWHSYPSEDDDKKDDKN
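HP1-beta protein (50 nM final) preincubated 30 min at room temperature with biotinylated H3(1-18)K9me3 peptide (50 nM) in PBS pH 7.4, 0.01% Tween-20, then compound added for 30 min. AlphaScreen streptavidin donor/nickel chelate acceptor beads (10 ug/mL final), 30 min dark, luminescence read.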
* = called active by the depositor; u = inconclusive; x = not tested or not shown; [ ] = dose if it differs, or a comment. Calls follow the shape of the dose curve; as a rule, active = well fitted curve in the direction sought with a large enough effect; inconclusive = small, poorly fitted or top-dose-only effect, or another doubt; inactive = no such curve, though single readings can be large; an effect the other way counts as inactive or inconclusive. Potency is read from the fitted curve at half-maximal effect.

SMILES	Sfp inh	G9a block	JMJD2A Tudor inh	BAZ2B block	HP1b chromo inh
C=CCNCC#CCOc1ccc(OC)cc1	-18.6%	10µM*	6.31µM*	u	u
COc1ccc2[nH]c3c(=O)n(CCCCC(=O)NCCN4CCCC4)c(=S)[nH]c3c2c1	79.4µM*	u	5.62µM*	-31.1%	u
Cn1cc([N+](=O)[O-])c(C(=O)Nc2sc3c(c2C#N)CCC3)n1	11.8%	6.6%	-12.4%	-29.6%	31.0%
CC(=O)N(C(C)=O)c1c(N2CCCC2)c2ccccc2oc1=O	-1.1%	1.7%	-9.6%	-11.8%	15.1%
CN(C(=O)CSc1nnc2ccccn12)c1c(N)n(Cc2ccccc2)c(=O)[nH]c1=O	-17.5%	35.5µM*	-13.6%	-0.7%	u
CC1=NNC(=O)/C1=C\c1cn(-c2ccccc2)nc1-c1cccs1	31.6µM*	10µM*	u	u	-13.3%
Cc1nn(-c2ccccc2)c(Cl)c1C(=O)Nc1ccc(N2CCOCC2)cc1	13.5%	u	10.4%[57.1 µM]	-25.4%	44.4%
CCc1nn(CC(=O)NC2CCN(Cc3ccccc3)CC2)c(=O)c2cc3cc(F)ccc3n12	4.0%	44.7µM*	-9.7%	-10.1%[57.1 µM]	30.1%
O=C(/C=C/c1ccco1)NCC1(c2ccccc2)CCCC1	-29.1%	11.2µM*	-3.7%	-28.3%	17.2%
N=c1ccn(O)cc1CCc1ccccc1	x	x	0.7%	x	39.2%
CCN(CC)C(c1ccc(F)cc1)c1nnnn1C1CCCCC1 (centres undefined)	5.8%	89.1µM*	7.4%	-30.6%	31.6%
COc1ccc(/C=C2/SC(=S)N(CCC(=O)O)C2=O)cc1	7.9%	-12.0%	-17.7%	-5.9%	1.6%
Cc1nc2nc(SCC(=O)NCCCN3CCCCC3)nn2c(C)c1Cc1ccccc1	12.3%	7.2%	6.4%	-13.1%	8.2%
CCOC(=O)Cc1csc(NC(=O)c2ccco2)n1	-1.0%	-5.0%[12.7 µM]	79.4µM*	-2.6%	15.3%
CCOc1ccc(OCC)c(Nc2nc3ccc(Cl)cc3n3cnnc23)c1	x	14.4%[59 µM]	-4.0%	-1.5%	22.0%
COc1ccc(C2C(C(C)=O)=C(O)C(=O)N2c2cccnc2)c(OC)c1 (centres undefined)	6.3%	-2.6%[59 µM]	25.1µM*	u	16.1%
Fc1cccc(Nc2ncnc3sc4c(c23)CCC4)c1	u	20µM*	-5.5%	6.3%	37.8%
Cc1cc2c(C)cc(=O)[nH]c2cc1NC(=O)CCl	11.6%	u	-7.4%	1.7%	39.9%
Cc1ccc(C(C)CCN2CCC(n3nccc3NC(=O)c3ccccc3)CC2)o1 (centres undefined)	-23.4%	28.2µM*	-20.7%	-25.3%	-18.7%
C#CCOCCOCCOCCNc1nc(N2CCN(C(=O)CCCCCCCCCCNC(=O)[C@H]([C@@H](C)CC)n3cc(CCCCCN)nn3)CC2)nc(N2CCN(C(=O)CCCCCCCCCCNC(=O)[C@@H]([C@H](C)CC)n3cc(CCCCCN)nn3)CC2)n1	x	-1.5%[2.33 µM]	x	50.1µM*	x
CN(C)c1ccc(C(=O)N(Cc2ccccc2)Cc2ccccc2)cc1	-8.8%	-0.5%	u	7.1%	-12.9%
COc1ccc(/C(C)=N/NC(=O)CNC(=O)/C=C\c2ccco2)cc1	0.3%	-28.6%	u	79.4µM*	-6.9%
CN(Cc1ccccc1)C(=O)CSc1nc2ccccc2n1Cc1ccccc1F	x	0.4%[12.7 µM]	2.3%	-9.4%	48.3%
N/C(=N\OC(=O)Cc1ccccc1[N+](=O)[O-])c1ccccn1	-29.6%	u	u	56.2µM*	12.2%
COc1ccccc1S(=O)Cc1ccc(C(=O)NC2CCCC2)o1 (centres undefined)	-20.9%	28.2µM*	-11.0%	11.4%	54.9%
SMILES	Sfp inh	G9a block	JMJD2A Tudor inh	BAZ2B block	HP1b chromo inh
Cc1cccc(NC(=S)N(CCCN2CCOCC2)Cc2ccccn2)c1	8.1%	4.9%[59 µM]	-13.6%	4.7%	0.5%
Cc1ccc2nc(CSc3nnc(-c4ccncc4)n3C)cc(=O)n2c1	9.8%	39.8µM*	-6.5%	-17.3%	39.3%
COc1cccc(-c2nc(-c3ccccc3)nc(N3CCN(C)CC3)c2C#N)c1	-26.7%	50.1µM*	56.2µM*	u	-8.5%
Cc1ccc(C(=O)Nc2cc(-c3ccn[nH]3)c(C)n(N)c2=O)cc1	9.7%	-4.7%	-4.4%	-12.6%	8.8%
COc1ccc(N2CCN(CC(O)COCc3ccccc3)CC2)cc1 (centres undefined)	8.3%	39.8µM*	u	56.2µM*	1.1%
O=C(CNCc1ccccc1)Nc1ccc(Cl)cc1	9.7%	0.7%	-3.4%	-5.5%	20.5%
CCN(CC(=O)Nc1ccc(S(=O)(=O)N2CCCC2)cc1)Cc1ccccc1	x	44.7µM*	-5.5%	4.9%	28.3%
N[C@H](C(=O)O)[C@@H]1[C@@H](C(=O)O)C1(F)F	89.1µM*	31.3%[59 µM]	x	x	x
O=C(OCC1OC(n2ncc(=O)[nH]c2=O)C(OC(=O)c2ccccc2)C1OC(=O)c1ccccc1)c1ccccc1 (centres undefined)	-0.6%	18.1%[12.7 µM]	50.1µM*	50.1µM*	18.8%
COc1cccc(-n2nnc3c(=O)n(CC(=O)Nc4ccc(C)cc4)cnc32)c1	20.9%	-2.1%	-12.0%	-21.9%	14.7%
O=C(Nc1ccc2c(c1)oc1ccccc12)N1CCOCC1	18.4%	5.7%	-7.2%	4.1%	48.3%
COc1ccccc1OCCCCNC(C)(C)C	-0.3%	3.6%[59 µM]	-11.0%	x	7.5%
CC(=O)c1ccc(NC(=S)NC(=O)Cc2ccc(Cl)cc2)cc1	2.4%	-4.2%	-14.8%	11.2%	21.5%
Cc1ccc(C(=O)OC/C(O)=C(\C#N)c2nc3ccccc3[nH]2)cc1S(=O)(=O)N1CCOCC1	10.7%	-6.9%[59 µM]	-13.2%	34.1%	38.3%
O=C(NCCN1CCN(C(=O)c2c(F)cccc2F)CC1)C(=O)Nc1ccc(Cl)cc1	6.0%	-9.9%	-10.9%	-15.3%	40.9%
Oc1c(Br)cc(Br)c2cccnc12	19.2%	-40.5%[2.33 µM]	39.8µM*	x	30.1%
C=C(CN(C)C)C(=O)c1ccc(C)cc1C	x	x	79.4µM*	x	31.6µM*
COc1ccc(CNC[C@H]2O[C@@H](n3cnc4c(N)ncnc43)[C@H](O)[C@@H]2O)cc1OC	x	x	-15.2%	x	45.7%
COc1cccc(NC(=O)CSc2nnc(Cc3cccn3C)n2-c2ccc(F)cc2)c1	-15.2%	u	u	50.1µM*	13.5%
c1ccc(Cc2nc(-c3ccccn3)no2)cc1	-1.8%	-4.5%[59 µM]	-13.5%	6.1%	28.1%
CCC1(C)Cc2ccccc2/C(=C/C(=O)N2CCCCC2)N1 (centres undefined)	14.4%	39.8µM*	u	u	0.2%
CCOC(=O)N1CCN(C(=O)C2CCN(CC3CCCCC3)CC2)CC1	10.8%	35.5µM*	8.91µM*	-26.1%	-14.0%
